Reference: article PMC7862700, “An all-to-all approach to the identification of sequence-specific readers for epigenetic DNA modifications on cytosine”

Experiments:
Experiment in all cases: DAPPL (digital affinity profiling via proximity ligation, sequencing); 10 mM Tris-HCl pH 7.5, 50 mM NaCl, 1 mM DTT, 4% glycerol, room temperature, 30 min; GST-TFs on glutathione beads, 16-mer random dsDNA library, 0.1% formaldehyde crosslink after washing; high values mean tight binding
FLI1 = molecular target: T1, FLI1 (Homo sapiens, UniProt Q01543 1-452); conditions: protein: recombinant; tags: N-terminal GST; dsDNA, one strand shown
T1 sequence: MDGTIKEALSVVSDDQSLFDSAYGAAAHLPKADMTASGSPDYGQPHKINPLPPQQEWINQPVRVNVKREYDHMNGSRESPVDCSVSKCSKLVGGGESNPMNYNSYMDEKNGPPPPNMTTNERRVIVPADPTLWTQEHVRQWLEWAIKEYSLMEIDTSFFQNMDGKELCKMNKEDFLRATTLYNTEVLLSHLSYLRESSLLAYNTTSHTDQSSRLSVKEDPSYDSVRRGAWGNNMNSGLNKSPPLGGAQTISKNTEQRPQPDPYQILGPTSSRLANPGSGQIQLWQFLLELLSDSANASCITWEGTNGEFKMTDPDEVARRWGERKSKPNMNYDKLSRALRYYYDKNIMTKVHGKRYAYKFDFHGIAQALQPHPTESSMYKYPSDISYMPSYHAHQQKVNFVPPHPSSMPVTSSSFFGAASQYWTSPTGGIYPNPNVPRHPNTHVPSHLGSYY
Method in brief: (§1)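 Sequencing on an Illumina NextSeq500 followed washing, crosslinking with 0.1% formaldehyde, proximity ligation (BsaI/T4 ligase, 1 h, 37 °C) and PCR amplification of pools that had been incubated for 30 min at room temperature with 200 nmole of a random double-stranded 16-mer DNA library in Tris/NaCl/DTT/glycerol buffer. Each pool held DNA-barcoded human transcription factors, expressed in yeast as GST fusions and captured on glutathione beads, plus a tag-only sample. Binding signal is a hexamer's read frequency for a factor divided by its frequency in the tag-only sample.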

ELK1 = molecular target: T2, ELK1 (Homo sapiens, UniProt P19419 1-428); conditions: protein: recombinant; tags: N-terminal GST; dsDNA, one strand shown
T2 sequence: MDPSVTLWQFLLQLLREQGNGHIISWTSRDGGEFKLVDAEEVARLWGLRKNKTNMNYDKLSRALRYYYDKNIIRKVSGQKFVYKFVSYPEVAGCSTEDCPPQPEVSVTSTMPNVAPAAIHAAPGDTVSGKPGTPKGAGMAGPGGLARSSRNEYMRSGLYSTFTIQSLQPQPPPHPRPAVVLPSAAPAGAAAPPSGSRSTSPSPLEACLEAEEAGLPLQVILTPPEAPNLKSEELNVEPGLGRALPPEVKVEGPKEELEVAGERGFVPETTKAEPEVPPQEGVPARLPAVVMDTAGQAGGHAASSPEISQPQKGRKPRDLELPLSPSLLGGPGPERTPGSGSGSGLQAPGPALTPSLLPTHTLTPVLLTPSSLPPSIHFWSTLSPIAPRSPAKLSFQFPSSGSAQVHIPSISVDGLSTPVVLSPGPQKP
Method in brief: as §1

GABPA = molecular target: T3, GABPA (Homo sapiens, UniProt Q06546 1-454); conditions: protein: recombinant; tags: N-terminal GST; dsDNA, one strand shown
T3 sequence: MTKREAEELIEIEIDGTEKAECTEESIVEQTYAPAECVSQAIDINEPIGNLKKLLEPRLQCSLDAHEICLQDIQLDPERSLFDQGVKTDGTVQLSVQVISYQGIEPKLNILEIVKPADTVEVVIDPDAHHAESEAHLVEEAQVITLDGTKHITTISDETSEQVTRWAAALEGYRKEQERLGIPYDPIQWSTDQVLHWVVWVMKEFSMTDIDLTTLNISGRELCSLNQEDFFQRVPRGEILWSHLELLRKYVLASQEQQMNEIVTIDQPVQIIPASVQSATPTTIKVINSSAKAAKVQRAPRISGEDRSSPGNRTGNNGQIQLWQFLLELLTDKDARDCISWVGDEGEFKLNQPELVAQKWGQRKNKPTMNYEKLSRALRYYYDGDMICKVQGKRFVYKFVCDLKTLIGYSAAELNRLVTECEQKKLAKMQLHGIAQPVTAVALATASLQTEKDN
Method in brief: as §1

ERG = molecular target: T4, ERG (Homo sapiens, UniProt P11308 1-479); conditions: protein: recombinant; tags: N-terminal GST; dsDNA, one strand shown
T4 sequence: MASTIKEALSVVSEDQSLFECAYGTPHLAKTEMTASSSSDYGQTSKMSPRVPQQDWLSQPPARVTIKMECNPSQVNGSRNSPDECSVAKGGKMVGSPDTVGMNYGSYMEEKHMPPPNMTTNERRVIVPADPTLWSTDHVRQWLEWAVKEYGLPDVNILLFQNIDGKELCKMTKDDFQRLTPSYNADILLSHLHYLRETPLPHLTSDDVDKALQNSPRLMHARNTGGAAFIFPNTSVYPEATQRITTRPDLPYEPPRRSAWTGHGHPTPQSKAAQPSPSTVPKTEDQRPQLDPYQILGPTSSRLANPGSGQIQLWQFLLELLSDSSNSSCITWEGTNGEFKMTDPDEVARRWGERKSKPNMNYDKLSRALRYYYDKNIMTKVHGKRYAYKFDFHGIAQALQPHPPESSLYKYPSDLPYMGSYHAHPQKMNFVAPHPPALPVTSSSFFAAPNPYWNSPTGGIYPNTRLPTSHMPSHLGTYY
Method in brief: as §1

ELF1 = ELF1 (Homo sapiens, UniProt P32519 1-619); conditions: protein: recombinant; tags: N-terminal GST; dsDNA, one strand shown
Method in brief: as §1

EHF = molecular target: T5, EHF (Homo sapiens, UniProt Q9NZC4 1-300); conditions: protein: recombinant; tags: N-terminal GST; dsDNA, one strand shown
T5 sequence: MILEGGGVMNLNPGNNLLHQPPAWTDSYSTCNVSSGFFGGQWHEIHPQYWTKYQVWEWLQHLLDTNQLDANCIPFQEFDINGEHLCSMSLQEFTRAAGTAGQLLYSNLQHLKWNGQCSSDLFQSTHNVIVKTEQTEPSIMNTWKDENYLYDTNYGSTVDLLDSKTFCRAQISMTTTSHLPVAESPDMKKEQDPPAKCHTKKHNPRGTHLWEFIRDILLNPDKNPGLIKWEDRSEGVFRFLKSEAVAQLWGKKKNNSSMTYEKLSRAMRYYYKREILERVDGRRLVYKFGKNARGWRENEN
Method in brief: as §1

SPI1 = SPI1 (Homo sapiens, UniProt P17947 1-270); conditions: protein: recombinant; tags: N-terminal GST; dsDNA, one strand shown
Method in brief: as §1

SPIB = SPIB (Homo sapiens, UniProt Q01892 1-262); conditions: protein: recombinant; tags: N-terminal GST; dsDNA, one strand shown
Method in brief: as §1

ELK3 = molecular target: T6, ELK3 (Homo sapiens, UniProt P41970 1-407); conditions: protein: recombinant; tags: N-terminal GST; dsDNA, one strand shown
T6 sequence: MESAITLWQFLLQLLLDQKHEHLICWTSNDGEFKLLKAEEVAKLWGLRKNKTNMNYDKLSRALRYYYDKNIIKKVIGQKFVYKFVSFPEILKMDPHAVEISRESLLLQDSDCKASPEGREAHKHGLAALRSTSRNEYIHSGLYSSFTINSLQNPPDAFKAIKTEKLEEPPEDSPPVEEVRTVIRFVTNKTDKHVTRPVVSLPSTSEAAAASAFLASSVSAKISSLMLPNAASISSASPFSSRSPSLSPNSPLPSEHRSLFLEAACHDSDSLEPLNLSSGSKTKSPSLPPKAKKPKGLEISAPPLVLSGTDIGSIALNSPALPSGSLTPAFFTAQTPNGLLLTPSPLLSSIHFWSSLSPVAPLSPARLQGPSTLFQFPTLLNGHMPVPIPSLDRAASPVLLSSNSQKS
Method in brief: as §1

FEV = molecular target: T7, FEV (Homo sapiens, UniProt Q99581 1-238); conditions: protein: recombinant; tags: N-terminal GST; dsDNA, one strand shown
T7 sequence: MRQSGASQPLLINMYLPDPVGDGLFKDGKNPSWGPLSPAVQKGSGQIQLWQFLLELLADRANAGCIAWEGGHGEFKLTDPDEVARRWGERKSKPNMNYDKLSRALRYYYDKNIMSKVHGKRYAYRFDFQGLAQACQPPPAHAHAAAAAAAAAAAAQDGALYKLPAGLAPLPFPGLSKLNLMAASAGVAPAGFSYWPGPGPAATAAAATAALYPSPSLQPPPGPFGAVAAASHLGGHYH
Method in brief: as §1

ETV5 = ETV5 (Homo sapiens, UniProt P41161 1-510); conditions: protein: recombinant; tags: N-terminal GST; dsDNA, one strand shown
Method in brief: as §1

HSF1 = HSF1 (Homo sapiens, UniProt Q00613 1-529); conditions: protein: recombinant; tags: N-terminal GST; chain copies: 3; dsDNA, one strand shown
Method in brief: as §1

SPIC = molecular target: T8, SPIC (Homo sapiens, UniProt Q8N5J4 1-248); conditions: protein: recombinant; tags: N-terminal GST; dsDNA, one strand shown
T8 sequence: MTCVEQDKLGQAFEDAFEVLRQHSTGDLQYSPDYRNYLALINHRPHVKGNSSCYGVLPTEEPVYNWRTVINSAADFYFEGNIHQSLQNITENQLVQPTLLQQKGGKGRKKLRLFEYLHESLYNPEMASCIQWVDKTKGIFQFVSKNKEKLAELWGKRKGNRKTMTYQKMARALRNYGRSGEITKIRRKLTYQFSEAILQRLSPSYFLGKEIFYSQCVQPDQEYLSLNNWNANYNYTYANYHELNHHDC
Method in brief: as §1

ELF4 = ELF4 (Homo sapiens, UniProt Q99607 1-663); conditions: protein: recombinant; tags: N-terminal GST; dsDNA, one strand shown
Method in brief: as §1

ELK4 = molecular target: T9, ELK4 (Homo sapiens, UniProt P28324-2 1-405); conditions: protein: recombinant; tags: N-terminal GST; dsDNA, one strand shown
T9 sequence: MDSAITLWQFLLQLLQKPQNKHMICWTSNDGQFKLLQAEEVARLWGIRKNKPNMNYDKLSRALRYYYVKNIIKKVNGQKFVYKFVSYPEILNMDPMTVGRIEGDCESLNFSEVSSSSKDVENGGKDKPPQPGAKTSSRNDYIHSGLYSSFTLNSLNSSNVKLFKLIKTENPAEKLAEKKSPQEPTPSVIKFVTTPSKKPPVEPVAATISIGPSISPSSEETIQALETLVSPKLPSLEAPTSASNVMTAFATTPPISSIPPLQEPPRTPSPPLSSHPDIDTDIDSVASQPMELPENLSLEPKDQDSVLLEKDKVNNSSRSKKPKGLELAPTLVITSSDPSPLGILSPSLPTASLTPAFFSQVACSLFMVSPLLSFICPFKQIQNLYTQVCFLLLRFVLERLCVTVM
Method in brief: as §1

ETV2 = molecular target: T10, ETV2 (Homo sapiens, UniProt O00321 1-342); conditions: protein: recombinant; tags: N-terminal GST; dsDNA, one strand shown
T10 sequence: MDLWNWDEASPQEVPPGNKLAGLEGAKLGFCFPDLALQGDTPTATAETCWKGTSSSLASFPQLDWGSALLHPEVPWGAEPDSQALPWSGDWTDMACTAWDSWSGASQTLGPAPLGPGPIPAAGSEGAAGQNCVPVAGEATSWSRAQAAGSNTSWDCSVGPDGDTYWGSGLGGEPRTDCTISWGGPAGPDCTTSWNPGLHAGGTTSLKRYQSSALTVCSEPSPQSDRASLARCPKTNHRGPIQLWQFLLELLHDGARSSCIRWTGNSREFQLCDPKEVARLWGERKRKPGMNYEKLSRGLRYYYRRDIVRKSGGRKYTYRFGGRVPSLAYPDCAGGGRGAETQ
Method in brief: as §1

ELF3 = molecular target: T11, ELF3 (Homo sapiens, UniProt P78545 1-371); conditions: protein: recombinant; tags: N-terminal GST; dsDNA, one strand shown
T11 sequence: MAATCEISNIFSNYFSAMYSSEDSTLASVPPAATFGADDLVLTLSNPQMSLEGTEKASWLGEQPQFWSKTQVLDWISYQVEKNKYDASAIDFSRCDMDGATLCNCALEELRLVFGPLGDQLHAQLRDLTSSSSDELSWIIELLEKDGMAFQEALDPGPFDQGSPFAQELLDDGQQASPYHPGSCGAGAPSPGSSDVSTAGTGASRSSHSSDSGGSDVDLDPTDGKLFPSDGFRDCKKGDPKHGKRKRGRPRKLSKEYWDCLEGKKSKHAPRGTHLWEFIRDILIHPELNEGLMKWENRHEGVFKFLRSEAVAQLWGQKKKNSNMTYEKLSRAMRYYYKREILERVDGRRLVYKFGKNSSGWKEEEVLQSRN
Method in brief: as §1

CRX = CRX (Homo sapiens, UniProt O43186 1-299); conditions: protein: recombinant; tags: N-terminal GST; dsDNA, one strand shown
Method in brief: as §1

ETV1 = ETV1 (Homo sapiens, UniProt P50549 1-477); conditions: protein: recombinant; tags: N-terminal GST; dsDNA, one strand shown
Method in brief: as §1

Sequence of ELF4 (Q99607 whole entry): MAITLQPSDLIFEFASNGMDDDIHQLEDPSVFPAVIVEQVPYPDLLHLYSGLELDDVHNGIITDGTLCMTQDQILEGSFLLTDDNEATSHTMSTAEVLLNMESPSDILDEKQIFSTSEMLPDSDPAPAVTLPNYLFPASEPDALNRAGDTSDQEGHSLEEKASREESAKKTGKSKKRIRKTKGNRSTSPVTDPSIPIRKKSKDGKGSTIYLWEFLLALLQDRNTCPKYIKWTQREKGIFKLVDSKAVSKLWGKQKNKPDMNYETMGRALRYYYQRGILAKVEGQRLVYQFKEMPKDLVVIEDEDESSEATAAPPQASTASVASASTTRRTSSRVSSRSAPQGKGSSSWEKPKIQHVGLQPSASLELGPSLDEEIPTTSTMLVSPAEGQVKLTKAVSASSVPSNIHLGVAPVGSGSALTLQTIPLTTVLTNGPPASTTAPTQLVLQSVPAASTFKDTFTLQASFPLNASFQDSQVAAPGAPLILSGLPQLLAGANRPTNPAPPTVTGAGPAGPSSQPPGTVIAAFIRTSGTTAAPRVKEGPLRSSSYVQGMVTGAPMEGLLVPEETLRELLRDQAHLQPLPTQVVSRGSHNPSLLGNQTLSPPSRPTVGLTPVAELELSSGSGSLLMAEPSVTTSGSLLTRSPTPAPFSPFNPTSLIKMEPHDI
Sequence of SPIB (Q01892 whole entry): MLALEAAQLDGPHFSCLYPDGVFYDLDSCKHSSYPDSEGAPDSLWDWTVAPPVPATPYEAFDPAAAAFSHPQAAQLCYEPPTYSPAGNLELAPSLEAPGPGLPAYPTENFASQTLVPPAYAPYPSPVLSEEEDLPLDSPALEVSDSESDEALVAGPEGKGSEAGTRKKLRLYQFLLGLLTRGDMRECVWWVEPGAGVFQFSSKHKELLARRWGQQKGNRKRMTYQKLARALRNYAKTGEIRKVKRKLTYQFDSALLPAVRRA
Sequence of ETV1 (P50549 whole entry): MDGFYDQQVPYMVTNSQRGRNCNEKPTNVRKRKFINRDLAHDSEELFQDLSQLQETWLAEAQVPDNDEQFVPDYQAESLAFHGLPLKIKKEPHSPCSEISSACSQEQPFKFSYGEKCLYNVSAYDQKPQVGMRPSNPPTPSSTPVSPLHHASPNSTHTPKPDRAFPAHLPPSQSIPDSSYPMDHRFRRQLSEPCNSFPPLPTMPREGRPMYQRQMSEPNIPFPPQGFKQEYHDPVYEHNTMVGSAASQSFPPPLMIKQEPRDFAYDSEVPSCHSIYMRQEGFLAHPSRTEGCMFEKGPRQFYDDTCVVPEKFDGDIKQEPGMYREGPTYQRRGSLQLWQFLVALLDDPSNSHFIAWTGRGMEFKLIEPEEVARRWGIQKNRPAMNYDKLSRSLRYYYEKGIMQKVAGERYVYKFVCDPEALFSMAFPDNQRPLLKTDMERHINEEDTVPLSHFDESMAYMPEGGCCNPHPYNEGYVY
Sequence of ETV5 (P41161 whole entry): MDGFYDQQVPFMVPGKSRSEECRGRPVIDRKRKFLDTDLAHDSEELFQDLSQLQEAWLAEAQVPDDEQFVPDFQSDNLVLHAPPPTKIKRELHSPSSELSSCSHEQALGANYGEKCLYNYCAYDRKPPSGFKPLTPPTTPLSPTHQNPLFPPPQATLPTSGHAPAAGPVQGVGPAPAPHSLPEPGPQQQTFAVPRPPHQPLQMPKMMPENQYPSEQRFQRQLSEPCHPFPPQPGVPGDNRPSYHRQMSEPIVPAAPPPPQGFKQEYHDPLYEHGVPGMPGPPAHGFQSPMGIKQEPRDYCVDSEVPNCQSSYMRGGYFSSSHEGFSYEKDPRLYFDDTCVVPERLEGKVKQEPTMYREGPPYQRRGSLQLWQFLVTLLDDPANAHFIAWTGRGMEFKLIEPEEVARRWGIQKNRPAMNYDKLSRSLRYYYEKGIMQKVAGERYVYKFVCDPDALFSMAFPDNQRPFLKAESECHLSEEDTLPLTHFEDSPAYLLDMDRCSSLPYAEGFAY
Sequence of ELF1 (P32519 whole entry): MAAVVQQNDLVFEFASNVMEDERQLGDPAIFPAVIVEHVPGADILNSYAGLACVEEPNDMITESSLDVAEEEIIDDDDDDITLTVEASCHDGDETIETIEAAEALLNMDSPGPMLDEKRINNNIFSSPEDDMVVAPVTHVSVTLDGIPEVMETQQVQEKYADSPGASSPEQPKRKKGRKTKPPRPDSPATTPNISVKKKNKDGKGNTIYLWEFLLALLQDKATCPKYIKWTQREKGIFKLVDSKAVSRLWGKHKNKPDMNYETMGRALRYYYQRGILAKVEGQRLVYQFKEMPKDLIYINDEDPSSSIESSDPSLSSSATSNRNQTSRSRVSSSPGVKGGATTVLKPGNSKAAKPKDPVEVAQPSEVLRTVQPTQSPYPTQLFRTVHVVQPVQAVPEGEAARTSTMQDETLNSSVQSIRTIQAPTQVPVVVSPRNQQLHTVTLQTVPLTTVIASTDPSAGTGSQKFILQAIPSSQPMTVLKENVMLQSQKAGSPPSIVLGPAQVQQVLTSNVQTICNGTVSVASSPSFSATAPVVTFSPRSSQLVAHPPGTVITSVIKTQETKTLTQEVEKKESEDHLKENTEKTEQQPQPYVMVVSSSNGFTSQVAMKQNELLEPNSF
Sequence of CRX (O43186 whole entry): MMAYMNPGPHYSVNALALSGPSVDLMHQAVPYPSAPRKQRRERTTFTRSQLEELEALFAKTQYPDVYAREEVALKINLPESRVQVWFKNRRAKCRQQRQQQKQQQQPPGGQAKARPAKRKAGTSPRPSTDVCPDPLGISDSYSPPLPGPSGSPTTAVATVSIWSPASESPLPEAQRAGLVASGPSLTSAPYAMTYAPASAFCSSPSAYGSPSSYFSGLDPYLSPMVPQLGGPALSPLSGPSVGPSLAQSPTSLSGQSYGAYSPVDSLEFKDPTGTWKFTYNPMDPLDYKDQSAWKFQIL
Sequence of HSF1 (Q00613 whole entry): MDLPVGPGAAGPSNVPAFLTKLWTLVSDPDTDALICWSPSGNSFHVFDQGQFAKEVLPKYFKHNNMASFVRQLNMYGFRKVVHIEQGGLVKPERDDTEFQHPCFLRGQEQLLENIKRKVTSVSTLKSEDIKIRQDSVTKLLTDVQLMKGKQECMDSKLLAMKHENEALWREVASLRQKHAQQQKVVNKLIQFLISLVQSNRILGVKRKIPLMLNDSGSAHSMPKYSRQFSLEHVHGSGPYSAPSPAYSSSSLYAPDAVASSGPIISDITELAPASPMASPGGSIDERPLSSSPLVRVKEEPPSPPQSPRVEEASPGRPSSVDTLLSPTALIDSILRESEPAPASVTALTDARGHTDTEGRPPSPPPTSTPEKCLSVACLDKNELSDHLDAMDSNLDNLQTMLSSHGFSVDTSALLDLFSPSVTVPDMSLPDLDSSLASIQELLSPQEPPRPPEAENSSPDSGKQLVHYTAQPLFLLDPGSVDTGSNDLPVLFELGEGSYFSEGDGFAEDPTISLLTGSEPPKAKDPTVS

## AGTATT
FLI1
  binding signal: 1.12 fold enrichment (6-mer frequency, TF over GST control)
ELK1
  binding signal: 1.19 fold enrichment (6-mer frequency, TF over GST control)
GABPA
  binding signal: 1.1 fold enrichment (6-mer frequency, TF over GST control)
ERG
  binding signal: 1.2 fold enrichment (6-mer frequency, TF over GST control)
ELF1
  binding signal: 1.14 fold enrichment (6-mer frequency, TF over GST control)
EHF
  binding signal: 1.15 fold enrichment (6-mer frequency, TF over GST control)
SPI1
  binding signal: 1.1 fold enrichment (6-mer frequency, TF over GST control)
SPIB
  binding signal: 1.17 fold enrichment (6-mer frequency, TF over GST control)
ELK3
  binding signal: 1.14 fold enrichment (6-mer frequency, TF over GST control)
FEV
  binding signal: 1.14 fold enrichment (6-mer frequency, TF over GST control)
ETV5
  binding signal: 1.2 fold enrichment (6-mer frequency, TF over GST control)
HSF1
  binding signal: 1.35 fold enrichment (6-mer frequency, TF over GST control)
SPIC
  binding signal: 1.22 fold enrichment (6-mer frequency, TF over GST control)
ELF4
  binding signal: 1.16 fold enrichment (6-mer frequency, TF over GST control)
ELK4
  binding signal: 1.17 fold enrichment (6-mer frequency, TF over GST control)
ETV2
  binding signal: 1.07 fold enrichment (6-mer frequency, TF over GST control)
ELF3
  binding signal: 1.17 fold enrichment (6-mer frequency, TF over GST control)
CRX
  binding signal: 1.57 fold enrichment (6-mer frequency, TF over GST control)
ETV1
  binding signal: 1.19 fold enrichment (6-mer frequency, TF over GST control)
